Measured values as given in PubChem BioAssay (NCI).
Several values for one entry are separate records, joined by “and”; a condition that tells them apart may be missing. Equal values may be shown once. This is part of a sample that, as a whole, favours compounds with a hit. Of some 79,000 tested, about 15% had one in any assay. Cut-off read from the data, not from the text of the source: active = growth inhibition above about 70%; inactive = the rest.

Columns and labels:
[1] = NCI Yeast Anticancer Drug Screen. Data for the rad50 strain (AID 155);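 note: 0% = growth of vehicle-only cultures of the same strain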; settings: S. cerevisiae rad50 strain growth inhibition; at 50.0 µM; active compounds read high
Outline: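 Inhibition values express reduced yeast growth in compound-treated cultures relative to vehicle-treated controls.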

[2] = NCI Yeast Anticancer Drug Screen. Data for the mec2-1 strain (AID 157); settings: S. cerevisiae mec2-1 strain, at 50.0 µM, active compounds read high
Outline: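 Cells of the genetically defined mec2-1 yeast strain are incubated with test compound. Inhibition of growth is calculated against vehicle-treated controls.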

[3] = NCI Yeast Anticancer Drug Screen. Data for the sgs1 mgt1 strain (AID 161);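 note: 0% = growth of cultures given vehicle only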; settings: S. cerevisiae sgs1 mgt1 strain, at 50.0 µM, active compounds read high
Outline: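 Mutant yeast exposed to compound; growth scored against vehicle-only wells.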

[4] = NCI Yeast Anticancer Drug Screen. Data for the cln2 rad14 strain (AID 165);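 note: 0% = growth equal to vehicle treated cultures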; settings: S. cerevisiae cln2 rad14 strain, at 50.0 µM, active compounds read high
Outline: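 The screen exposed genetically defined yeast (cln2 rad14) to test compounds and scored growth inhibition relative to vehicle-treated controls.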

[5] = NCI Yeast Anticancer Drug Screen. Data for the bub3 strain (AID 167); settings: S. cerevisiae bub3 mutant strain, at 50.0 µM, active compounds read high
Outline: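 Steps: expose the mutant yeast strain to compound; grow alongside vehicle-treated cultures; measure growth; express inhibition against the vehicle cultures.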

[6] = NCI Yeast Anticancer Drug Screen. Data for the mlh1 rad18 strain (AID 175); settings: S. cerevisiae mlh1 rad18 strain growth inhibition; at 50.0 µM; active compounds read high
Outline: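 Compound-treated yeast growth, normalised to vehicle controls. Strain bears defined DNA repair mutations.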

Measured: growth inhibition

O=P(O)(O)C(O)c1ccccc1 (stereo unspecified)
inactive: [1] -20.1% | [2] -31.9% | [3] -15.4% | [4] -1.9% | [5] -19.2% | [6] 17.6%

C=CC(N)=O (tested in a mixture with another compound)
inactive: [1] 1.15% | [2] -7.1% | [3] 8.2% | [4] 0.4% | [5] 15.8% | [6] 2.2%

C/C=C1/CN2CCC34c5ccccc5N(C)C23C2CC1C4(C(=O)OC)C(O)O2 (stereo unspecified)
inactive: [1] -31% | [2] -31.8% | [3] -24.7% | [4] -4.2% | [5] -8.4% | [6] -58.9%

O=[N+]([O-])c1ccc(C2C3C(c4ccccc4)=NCCCN32)cc1 (stereo unspecified)
inactive: [1] -0.2% | [2] 12.2% | [3] -8% | [4] -15.2% | [5] -12.2% | [6] -14.7%

COC1=CC23CCCN2CCc2cc4c(cc2C3C1O)OCO4 (stereo unspecified)
inactive: [1] -6.9% and 0.4% and -9.15% | [2] -23.4% and -25.8% and -28.7% | [3] 16.3% and 17.1% and 15.6% | [4] 4% and 8.1% and 2.4% | [5] -12.8% and -5.35% and -6.25% | [6] -3.85% and -1.8% and -36%

CCN(CCCl)c1cc(C(=O)NCCCN(C)CCCNC(=O)c2cc(N(CC)CCCl)c([N+](=O)[O-])cc2[N+](=O)[O-])c([N+](=O)[O-])cc1[N+](=O)[O-]
inactive: [1] -4.75% | [2] -2.9% | [3] -17% | [4] -4.05% | [5] -2.2% | [6] -9%

Cc1cc(N(C)CCCl)ccc1N=Nc1ccccc1C(=O)O
inactive: [1] 36.5% | [2] 10.8% | [3] 36.8% | [4] 6% | [5] 23.4% | [6] 18.8%

O=C1NC(=O)C(CCC(=O)c2ccc3ccccc3c2)C(=O)N1
inactive: [1] -29.1% | [2] -22.8% | [3] -57.6% | [4] -10.8% | [5] -34.8% | [6] -25.8%

CCCCCCCCCCCCBr
inactive: [1] 10.7% | [2] -7.4% | [3] -5.1% | [4] -12.7% | [5] -10.3% | [6] -1.05%

CCC1CN2CCC1CC2C(O)c1cc[n+]([O-])c2ccc(OC)cc12 (stereo unspecified)
inactive: [1] -11.7% | [2] 7.25% | [3] -7.6% | [4] 1.75% | [5] -8.05% | [6] -12.4%

CC1=C(O)C(=O)[C@@H]2O[C@@H]2C1=O
inactive: [1] 42% | [2] 29.6% | [3] 43.8% | [4] 14% | [5] 31.3% | [6] -35.4%

[C-]#[O+].[C-]#[O+].[C-]#[O+].[C-]#[O+].[Cr].c1ccc([PH+](CC[PH+](c2ccccc2)c2ccccc2)CC[PH+](c2ccccc2)c2ccccc2)cc1
inactive: [1] 14.9% | [2] 3.75% | [3] -3.35% | [4] 32.2% | [5] 19.4% | [6] 6.2%

CC(=O)OC1CCC2(C)C(=CCC3C2CCC2(C)C(Oc4ccccc4)CCC32)C1 (stereo unspecified)
inactive: [1] -42.7% | [2] -28.4% | [3] -33.6% | [4] 3.55% | [5] -28.4% | [6] -46.1%

Cc1cc(C)cc(C(O)(C(=O)O)c2ccccc2)c1 (stereo unspecified)
inactive: [1] -0.75% | [2] -5.35% | [3] -5.45% | [4] 5.55% | [5] -5.9% | [6] -4.9%

O=C(NCC(O)CO)c1cc([N+](=O)[O-])cc([N+](=O)[O-])c1N(CCCl)CCCl (stereo unspecified)
inactive: [1] 31.8% | [2] 19.8% | [3] 28.7% | [4] 2.05% | [5] 13.9% | [6] 12.6%

COc1ccc(/C=C\[N+](=O)[O-])cc1OCc1ccccc1
inactive: [1] 7.2% | [2] 8.35% | [3] 22.6% | [4] -13.6% | [5] 7.2% | [6] 8.05%
